In PubChem BioAssay (NCATS):
Several values for one entry are separate records, joined by “and”; a condition that tells them apart may be missing. Identical values can stand only once. Inconclusive results are not listed. Where a structure was tested more than once in an assay, its records may differ in their call. Activity calls are given as the source filed them. Unless noted, calls follow the shape of the dose curve; as a rule, active = well fitted curve in the direction sought with a large enough effect; inconclusive = small, poorly fitted or top-dose-only effect, or another doubt; inactive = no such curve, though single readings can be large; an effect the other way counts as inactive or inconclusive.

Columns and labels:
[1] = tested on: CAOV3; test: Primary qHTS to identify gynecologic anti-cancer compounds using libraries of approved drugs and bioactive compounds (AID 1345084); details: Gynecologic cancer cell panel viability, ATPlite luminescence, 48 h; series mostly up to 57.5 µM; also: nearly all actives have a fitted effect of over 55% in size; also: potency is read from the fitted curve at half-maximal effect
In short: (§1)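 In this quantitative HTS, cell killing is estimated from loss of ATP-dependent luciferase light. Cells see five compound concentrations over a 48 h exposure.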

[2] = tested on: HeLa; test: as above; details: Gynecologic cancer cell panel viability, ATPlite luminescence, 48 h; series mostly up to 57.5 µM
In short: as §1

[3] = tested on: JEG-3; test: as above; details: Gynecologic cancer cell panel viability, ATPlite luminescence, 48 h; series mostly up to 57.5 µM
In short: as §1

[4] = tested on: OV90; test: as above; details: Gynecologic cancer cell panel viability, ATPlite luminescence, 48 h; series mostly up to 57.5 µM
In short: as §1

[5] = tested on: SKOV3; test: as above; details: Gynecologic cancer cell panel viability, ATPlite luminescence, 48 h; series mostly up to 57.5 µM
In short: as §1

[6] = tested on: Tov-21-G; test: as above; details: Gynecologic cancer cell panel viability, ATPlite luminescence, 48 h; series mostly up to 57.5 µM
In short: as §1

[7] = tested on: Tov112D; test: as above; details: Gynecologic cancer cell panel viability, ATPlite luminescence, 48 h; series mostly up to 57.5 µM
In short: as §1

[8] = tested on: CASKI; test: as above; details: Gynecologic cancer cell panel viability, ATPlite luminescence, 48 h; series mostly up to 57.5 µM
In short: as §1

[9] = tested on: Es-2; test: as above; details: Gynecologic cancer cell panel viability, ATPlite luminescence, 48 h; series mostly up to 57.5 µM
In short: as §1

[10] = tested on: Hek293T; test: as above; details: Gynecologic cancer cell panel viability, ATPlite luminescence, 48 h, control line for the selectivity index; series mostly up to 57.5 µM
In short: as §1

[11] = tested on: PA-1; test: as above; details: Gynecologic cancer cell panel viability, ATPlite luminescence, 48 h; series mostly up to 57.5 µM
In short: as §1

[12] = Drug repurposing screens with cells derived from glioblastoma tumor samples (AID 1345199); details: GBM patient neurospheres viability, ATP luminescence, 48 h; also: nearly all actives have a fitted effect of over 40% in size; also: potency is read from the fitted curve at half-maximal effect; as to activity, negative = cell killing: % is scaled to controls: 0 for no effect and ±100 for the full control effect
In short: (§2)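 Primary testing used CD133+ neurospheres from four GBM patients, seven concentrations, 48 h exposure and ATP-based viability; confirmation added three slower-growing patient lines.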

[13] = tested on: astro; test: as above; details: viability, ATP luminescence, 48 h; series mostly up to 45.9 µM
In short: as §2

[14] = biological target: Nuclear receptor subfamily 1 group I member 2 (Rattus norvegicus) (UniProt Q9R1A7); test: qHTS assay for small molecule activators of the rat pregnane X receptor (rPXR) signaling pathway (AID 651751; call rule not given here; also: 0% is about no effect); details: rPXR reporter cells, luciferase (One-Glo), 24 h
Sequence of Nuclear receptor subfamily 1 group I member 2 (Rattus norvegicus) (Q9R1A7 whole entry, looked up): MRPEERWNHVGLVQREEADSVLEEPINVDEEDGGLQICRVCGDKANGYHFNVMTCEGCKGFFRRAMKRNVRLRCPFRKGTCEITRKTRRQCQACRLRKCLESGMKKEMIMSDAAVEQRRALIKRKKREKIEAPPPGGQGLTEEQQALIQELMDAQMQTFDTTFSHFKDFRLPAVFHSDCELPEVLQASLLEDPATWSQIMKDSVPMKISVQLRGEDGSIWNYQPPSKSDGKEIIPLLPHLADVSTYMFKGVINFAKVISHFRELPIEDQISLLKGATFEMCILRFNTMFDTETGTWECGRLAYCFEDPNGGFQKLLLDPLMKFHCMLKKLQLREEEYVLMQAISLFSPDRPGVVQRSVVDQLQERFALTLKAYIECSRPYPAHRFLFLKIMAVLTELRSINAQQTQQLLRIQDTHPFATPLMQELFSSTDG

[15] = qHTS assay for small molecule activators of the human pregnane X receptor (PXR) signaling pathway (AID 720659; call rule not given here; also: 0% is about no effect); details: DPX-2 HepG2 CYP3A4-luciferase, 24 h; series mostly up to 92.3 µM
[16] = qHTS assay to identify inhibitors of the type 1 interferon - major histocompatibility complex class I in skeletal muscle: Counter screen cell viability and HiBit confirmation (AID 1347412); details: iHSKM muscle cells + IFN-b, HiBiT or CellTiter-Glo, 24 h; also: potency is read from the fitted curve at half-maximal effect; nearly all actives have a fitted effect of over 60% in size
In short: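 HLA-B*08:01–HiBiT knock-in immortalized human myoblasts (C25cl48) stimulated with 4.0 ng/ml human IFN-beta and dosed with compound in a 12-point 1:3 titration (top final 46 uM). After 24 hrs at 37 C, HiBiT lytic luminescence or CellTiter Glo ATP read out.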

[17] = at 45.9 µM (top of the series), tumour line B
[18] = at 45.9 µM (top of the series), tumour line D
[19] = at 46.1 µM (top of the series), tumour line C
[20] = at 46 µM (top of the series), tumour line A

Cc1nc2ccccc2n1Cc1ccc(Cl)cc1
active: Potency [4] 8.91 µM | Potency [5] 3.98 µM
inactive: Potency [1] | Potency [2] | Potency [3] | Potency [6] | Potency [7]

COc1ccnc2c1CCCCC2S(=O)c1nc2ccccc2[nH]1 (stereo not drawn)
inactive: Potency [8] | Potency [9] | Potency [2] | Potency [10] | Potency [3] | Potency [4] | Potency [11] | Potency [5] | Potency [6] | Potency [7]

NC(=O)C(c1ccccc1)(c1ccccc1)[C@@H]1CCN(CCc2ccc3c(c2)CCO3)C1
inactive: Potency [1] | Potency [8] | Potency [9] | Potency [2] | Potency [10] | Potency [3] | Potency [11] | Potency [6] | Potency [7]

Oc1c(Br)cc(Br)c2cccnc12
inactive: Potency [1] | Potency [8] | Potency [2] | Potency [3]

CC(=O)SCC(CC(=O)c1ccc(C)cc1)C(=O)O (stereo not drawn)
inactive: Potency [1] | Potency [9] | Potency [2] | Potency [10] | Potency [3] | Potency [4] | Potency [6] | Potency [7] | activity, negative = cell killing [12, 17] -14.9% | activity, negative = cell killing [12, 18] -21.8% | activity, negative = cell killing [12, 19] 1.92%

Clc1ccccc1-c1nc(-c2ccncc2)no1
inactive: Potency [1]
active: Potency [2] 28.2 µM | Potency [5] 22.4 µM

Cc1cc(O)c2ccccc2c1O
inactive: Potency [1] | Potency [8] | Potency [2] | Potency [10] | Potency [3] | Potency [4] | Potency [5] | Potency [7] | activity, negative = cell killing [12, 19] 5.51%
active: Potency ([12]; tumour line A) 35.5 µM

COc1cccc2c1C(=O)c1c(O)c3c(c(O)c1C2=O)C[C@@](O)(C(=O)CO)C[C@@H]3O[C@H]1C[C@H](N)[C@H](O[C@@H]2CCCCO2)[C@H](C)O1
active: Potency [8] 12.6 µM | Potency [9] 7.08 µM | Potency [10] 10 µM | Potency [11] 2.51 µM | Potency [5] 12.6 µM | Potency [7] 1.58 µM | Potency [13] 12.6 µM
inactive: Potency [2]

O=C1CN(/N=C/c2ccc([N+](=O)[O-])o2)C(=O)N1
inactive: Potency [1] | Potency [8] | Potency [9] | Potency [2] | Potency [11] | Potency [6] | Potency [7] | activity, negative = cell killing [12, 17] -5.05% | activity, negative = cell killing [12, 18] -3.4% | activity, negative = cell killing [12, 20] -24.2% | activity, negative = cell killing [12, 19] -8.71% | Potency [13] | max response [14] -1.4% | outcome [15]
active: Potency [5] 22.4 µM

Cc1[nH]cnc1CN1CCc2c(c3ccccc3n2C)C1=O
active: Potency ([12]; tumour line A) 10 µM
inactive: Potency [1] | Potency [8] | Potency [9] | Potency [2] | Potency [10] | Potency [3] | Potency [11] | Potency [5] | Potency [6] | Potency [7] | activity, negative = cell killing [12, 17] -8.52% | activity, negative = cell killing [12, 18] -4.04% | activity, negative = cell killing [12, 19] -28.6% | Potency [13]

CCCCN(CC)c1nc(C)nc2c1c(C)cn2-c1c(C)cc(C)cc1C
inactive: Potency [8] | Potency [9] | Potency [2] | Potency [10] | Potency [3] | Potency [4] | Potency [11] | Potency [6] | Potency [7]

COC(=O)Nc1nc2ccc(C(=O)C3CC3)cc2[nH]1
active: Potency [9] 3.16 µM | Potency [2] 2 µM | Potency [3] 7.94 µM | Potency [4] 11.2 µM | Potency [11] 1.12 µM | Potency [5] 10 µM | Potency [6] 1.41 µM | Potency [7] 1.58 µM
inactive: Potency [1]

C#C[C@]1(O)CC[C@H]2[C@@H]3CCc4cc(O)ccc4[C@H]3CC[C@@]21C
inactive: Potency [1] | Potency [8] | Potency [9] | Potency [10] | activity, negative = cell killing [12, 17] -15.9% | activity, negative = cell killing [12, 19] 2.3%
active: Potency [5] 35.5 µM | Potency ([12]; tumour line A) 12.6 µM

CN(C)c1ccc(N=NS(=O)(=O)O)cc1
inactive: Potency [8] | Potency [9] | Potency [2] | Potency [10] | Potency [6] | activity, negative = cell killing ([12]; at 91.6 µM (top of the series), tumour line B) -16.9% | outcome [15]

CN1CCN(c2cc3c(nn2)Oc2ccccc2N3C)CC1
inactive: Potency [1] | Potency [8] | Potency [9] | Potency [2] | Potency [3] | Potency [4] | Potency [11] | Potency [5] | Potency [6] | Potency [7] | activity, negative = cell killing [12, 17] -7.46%
active: Potency ([12]; tumour line A) 11.2 µM

CC(C)(C)c1ccc(S(=O)(=O)/C=C/C#N)cc1
active: Potency ([16]; HiBiT) 2.79 µM | Potency ([16]; Viability) 11.1 µM

CC1(C)C[C@@H]1C(=O)N/C(=C\CCCCSC[C@H](N)C(=O)O)C(=O)O
inactive: activity, negative = cell killing [12, 17] -13% and -12.1% | activity, negative = cell killing [12, 18] 1.02% and -4.66% | activity, negative = cell killing [12, 20] -10.2% and -10.8% | activity, negative = cell killing [12, 19] -10.6% and -17.9%

C=CCN1C(=O)C(CC(C)C)NC1=S (stereo not drawn)
inactive: activity, negative = cell killing [12, 17] -28.5% and -13.5% | activity, negative = cell killing [12, 18] -8.69% and -21.9% | activity, negative = cell killing [12, 20] -6.38% and -35.5% | activity, negative = cell killing [12, 19] -6.48% and -20.2%

COc1cc(/C=C/C(=O)CC(=O)/C=C/c2ccc(O)c(OC)c2)ccc1O
inactive: activity, negative = cell killing [12, 17] -25.8% | activity, negative = cell killing [12, 18] -25.7% | activity, negative = cell killing [12, 19] -20.1%
active: Potency ([12]; tumour line A) 12.6 µM

CC[C@H]1OC(=O)[C@H](C)C(=O)[C@H](C)[C@@H](O[C@@H]2O[C@H](C)C[C@H](N(C)C)[C@H]2O)[C@](C)(OC)C[C@@H](C)C(=O)[C@H](C)[C@H]2N(CCCCn3cnc(-c4cccnc4)c3)C(=O)O[C@]12C
inactive: activity, negative = cell killing [12, 17] -5.03% | activity, negative = cell killing [12, 18] 5.49% | activity, negative = cell killing [12, 20] -23.7% | activity, negative = cell killing [12, 19] 5.5%

C[S+](CC[C@H](N)C(=O)O)C[C@H]1O[C@@H](n2cnc3c(N)ncnc32)[C@H](O)[C@@H]1O (stereo partly drawn)
inactive: activity, negative = cell killing [12, 17] 4.03% and -13.3% | activity, negative = cell killing [12, 18] -4.97% and -8.65% | activity, negative = cell killing [12, 19] -29.2% and -23.1%
active: Potency ([12]; tumour line A) 7.08 µM

CCCCCC[C@@H](O)C/C=C\CCCCCCCC(=O)O
inactive: activity, negative = cell killing [12, 18] -4.78% and -10.9% | activity, negative = cell killing [12, 20] -28% | activity, negative = cell killing [12, 19] -19.3% and -4.11%
active: Potency ([12]; tumour line A) 20 µM
